Experimental data from PubChem BioAssay (EPA / NIEHS).
Where “and” joins values, the source holds several entries; their conditions need not be identical. Equal values may be shown once. Results filed as inconclusive are left out. A structure can be active in one record and inactive in another. Calls of active or inactive are those of the source. Rule for the calls, unless noted: active = hit-call score of the fitted dose curve at least 0.9, where 1 is the maximum; inconclusive = response in the unintended direction; inactive = score below 0.9.

assay: CCTE_Shafer_MEA_dev_per_burst_spike_percent: CCTE's Neural Network Formation Assay for Percent of Spikes in a Burst, Shafer Lab (AID 2284032; active = hit-call score of the fitted dose curve at least 0.9, where 1 is the maximum; inactive = score below 0.9;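 for AC50: fitted as a decrease in burst spike percentage below DMSO baseline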)
Procedure, shortened: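 Value is trapezoidal AUC over recordings on days 5, 7, 9 and 12 of the well-mean fraction of spikes falling in single-electrode bursts; rat cortical cultures exposed continuously from plating, treatment renewed DIV 5 and 9, fitted downward against DMSO.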

| Compound | AC50 | outcome |
| --- | --- | --- |
| ClC(Cl)=C(c1ccc(Cl)cc1)c1ccc(Cl)cc1 | 5.67 µM (active) |  |
| C=CC(N)=O |  | inactive |
| O=S(=O)(O)C(F)(F)C(F)(F)C(F)(F)C(F)(F)F |  | inactive |
| CO/C=C(/C(=O)OC)c1ccccc1COc1cccc(C(F)(F)F)n1 | 822 nM (active) and 381 nM (active) |  |
| ClC1=C(Cl)[C@]2(Cl)[C@@H]3[C@@H](Cl)[C@H]4O[C@H]4[C@@H]3C1(Cl)C2(Cl)Cl | 25.3 µM (active) |  |
| NS(=O)(=O)C(F)(F)C(F)(F)C(F)(F)C(F)(F)C(F)(F)C(F)(F)C(F)(F)C(F)(F)F | 15 µM (active) | inactive |
| Clc1ccc(C(c2ccccc2Cl)C(Cl)(Cl)Cl)cc1 (stereo not given) | 1.99 µM (active) |  |
| ClC1=C(Cl)[C@]2(Cl)[C@@H]3[C@@H]4C[C@@H]([C@H]5O[C@@H]45)[C@@H]3[C@@]1(Cl)C2(Cl)Cl | 24.2 µM (active) |  |
| Oc1ccc(C(c2ccc(O)cc2)(C(F)(F)F)C(F)(F)F)cc1 | 16.7 µM (active) | inactive |
| O=C(O)C(F)(F)C(F)(F)C(F)(F)C(F)(F)C(F)(F)F |  | inactive |
| CCOP(=S)(OCC)SCSC(C)(C)C | 23.1 µM (active) and 27.1 µM (active) |  |

assay: CCTE_Deisenroth_AIME_384WELL_CTox_Inactive: Cytotoxicity Assessment (CTOX) in CCTE's 384-well Estrogen Receptor Transactivation Assay without AIME metabolic competence (metabolism negative), Deisenroth Lab (AID 2284039);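 note: cell viability via live-cell protease substrate cleaved to fluorescent probe; cells exposed 24 h to medium preincubated 2 h with alginate-water beads without S9; loss of fluorescence signal means loss of viability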
Procedure, shortened: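 Metabolism-negative arm: chemicals (10-point, 0.002 - 200 uM) preincubated 2 h with alginate-water lids, medium moved onto VM7Luc4E2 cells for 24 h. Fluorescent live-cell protease readout; bidirectional curve fit.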

| Compound | outcome |
| --- | --- |
| Cc1ccccc1CO[C@@H]1C[C@@]2(C(C)C)CC[C@]1(C)O2 | inactive |
| Cc1cc2c3c(c1)C(c1ccccc1)=N[C@@H](NC(=O)c1ccncc1)C(=O)N3CC2 | inactive |
| Cc1ccccc1O | inactive |
| C1CC2OC2CC1C1CO1 (stereo not given) | inactive |
| Clc1ccc(Cl)cc1 | inactive |

assay: CCTE_Shafer_MEA_dev_active_electrodes_number: CCTE's Neural Network Formation Assay for Number of Active Electrodes, Shafer Lab (AID 2284040);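 for AC50: potency for loss of active electrodes versus DMSO so lower counts are hits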
Procedure, shortened: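 Counts electrodes per well firing at least 5 spikes/min, recorded on days 5, 7, 9 and 12 in rat cortical cultures dosed continuously from plating (treatment refreshed DIV 5, 9). Value is the area under the curve over recordings, fitted downward relative to DMSO.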

| Compound | AC50 | outcome |
| --- | --- | --- |
| ClC(Cl)=C(c1ccc(Cl)cc1)c1ccc(Cl)cc1 | 4.01 µM (active) |  |
| C=CC(N)=O |  | inactive |
| O=S(=O)(O)C(F)(F)C(F)(F)C(F)(F)C(F)(F)F | 11.4 µM (active) | inactive |
| CO/C=C(/C(=O)OC)c1ccccc1COc1cccc(C(F)(F)F)n1 | 229 nM (active) and 493 nM (active) |  |
| ClC1=C(Cl)[C@]2(Cl)[C@@H]3[C@@H](Cl)[C@H]4O[C@H]4[C@@H]3C1(Cl)C2(Cl)Cl | 23.3 µM (active) |  |
| NS(=O)(=O)C(F)(F)C(F)(F)C(F)(F)C(F)(F)C(F)(F)C(F)(F)C(F)(F)C(F)(F)F | 6.65 µM (active) | inactive |
| Clc1ccc(C(c2ccccc2Cl)C(Cl)(Cl)Cl)cc1 (stereo not given) | 4.03 µM (active) |  |
| Oc1ccc(C(c2ccc(O)cc2)(C(F)(F)F)C(F)(F)F)cc1 | 16.4 µM (active) | inactive |
| CCOP(=S)(OCC)SCSC(C)(C)C | 18.2 µM (active) and 16.1 µM (active) |  |
